Compound activity (PubChem)
RORg inh – inhibitors of mouse ROR gamma transcriptional activity; AID 2551; 310,000 compounds, 5.4% hits; Potency, µM (series often up to 53.6 µM), for the others: at the top dose activity change, negative = inhibition, actives largely listed as inhibitors; Drosophila S2 Gal4-RORgamma UAS-luciferase reporter, 20 h; further: potency means the concentration at half of the fitted maximal effect; nearly all actives have a fitted effect of over 60% in size
Target sequence (P51450 whole entry, looked up, the tested form may be a part): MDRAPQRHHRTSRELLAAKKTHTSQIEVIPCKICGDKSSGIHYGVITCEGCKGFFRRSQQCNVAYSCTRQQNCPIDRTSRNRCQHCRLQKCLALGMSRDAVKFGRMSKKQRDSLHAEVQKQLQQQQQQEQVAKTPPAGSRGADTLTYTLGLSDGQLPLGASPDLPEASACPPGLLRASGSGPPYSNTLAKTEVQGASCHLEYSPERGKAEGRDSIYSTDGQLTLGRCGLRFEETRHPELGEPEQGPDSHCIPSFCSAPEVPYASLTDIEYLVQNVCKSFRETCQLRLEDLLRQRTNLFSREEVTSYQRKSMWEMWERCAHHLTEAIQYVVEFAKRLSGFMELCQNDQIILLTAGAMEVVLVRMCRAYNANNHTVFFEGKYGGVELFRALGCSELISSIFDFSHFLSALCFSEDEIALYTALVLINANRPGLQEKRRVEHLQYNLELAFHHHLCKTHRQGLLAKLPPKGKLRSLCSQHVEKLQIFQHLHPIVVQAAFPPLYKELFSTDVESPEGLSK
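Stable Schneider cell line, Gal4 DNA-binding domain fused to ROR gamma, UAS-luciferase. Cmpd 1 hr RT → CuSO4 700 uM final → 20 hr RT → luciferase reagent 10 min → luminescence.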
IL-1B inflam inh – inflammasome signaling inhibition, IL-1 beta readout | THP-1 LPS/ATP IL-1B secretion, AlphaLISA, 16 h; active compounds read low | 360,000 compounds, 4.7% hits | activity change, % at 57.5 µM | AID 743279; in the data active means activity change below about -50%; inconclusive means mostly about -30% to -49%
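Secreted IL-1B measured by AlphaLISA bead assay after 16 h compound exposure of THP-1 cells; compounds (final up to 57.5 uM) added 1 h before LPS (250 ng/mL) and ATP (1.25 mM) stimulation; lower signal means less secretion.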
VP16 counter – Gal4-VP16 reporter inhibition counter-screen; 310,000 compounds, 3.5% hits; AID 2546; Potency, µM (doses to about 53.6 µM), inactives show top-dose activity, negative = inhibition, hits mostly inhibitors; Drosophila S2 Gal4-VP16 UAS-luciferase, luminescence, 20 h;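 further: Gal4-VP16 expression switched on by copper sulfate through the metallothionein promoter; potency means the concentration at half of the fitted maximal effect; nearly all actives have a fitted effect of over 50% in size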
LDHA inh – inhibitors of human lactate dehydrogenase A; 480,000 compounds, 0.15% hits; P00338; purified LDHA, NADH/diaphorase-resazurin fluorescence; active compounds read low; activity change, % (values are at about 110 or 230 µM); in the data active means activity change below about -30%; inconclusive means mostly about -25% to -30%;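 further: plate controls were DMSO wells for no effect and wells without enzyme for full effect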
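Human LDH5 at 2 nM final in Tris HCl pH 7.4 with 0.06 mM NADH and 0.2 mM pyruvate, reacted 5 minutes at room temperature. Remaining NADH coupled via diaphorase/resazurin; resorufin fluorescence read at 0 and 20 minutes, normalized to enzyme-free and DMSO wells.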
DT40 TDP1 CPT – growth inhibition of DT40 Tdp1-/-;hTDP1 cells with camptothecin (screen for TDP1 inhibitors); 420,000 compounds, 12% hits; AID 686979; chicken DT40 Tdp1-/-;hTDP1 cells + 20 nM CPT, ATP luminescence, 48 h; Potency, µM (top dose mostly 46.2 µM), without a hit: at the highest dose activity change, negative = growth inhibition, hits mostly inhibitors; further: potency means the concentration at half of the fitted maximal effect; nearly all actives have a fitted effect of over 55% in size
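Chicken DT40 Tdp1-/- cells complemented with human TDP1, 400 cells/well, exposed to compounds plus 20 nM camptothecin for at least 48 h at 37 C; viability read as ATP content by CellTiter-Glo luminescence.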
DT40 TDP1 no CPT – qHTS for Inhibitors of human tyrosyl-DNA phosphodiesterase 1 (TDP1): qHTS in cells in absence of CPT; DT40 Tdp1-/- hTDP1 cells, no CPT, ATP luminescence, 48 h; Potency, µM (titrated, usually from 46.2 µM), inactives show at the top dose activity change, negative = growth inhibition, most hits filed as inhibitors; 420,000 compounds, 15% hits; AID 686978, 2013; further: potency means the concentration at half of the fitted maximal effect; nearly all actives have a fitted effect of over 55% in size
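Compound effects on proliferation are scored in DT40 Tdp1-/-;hTDP1 cells in the absence of CPT. ATP levels (CellTiter-Glo luminescence) are recorded after a ≥48 hr, 37 °C incubation.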
An asterisk follows results filed as active; [ ] = dose if it differs, or a comment. Compounds with a hit are over-represented: about 18% of the library has one in this group of screens. Unless noted, the call rests on the fitted dose curve; in most records, active means well fitted curve in the direction sought with a large enough effect; inconclusive means small, poorly fitted or top-dose-only effect, or another doubt; inactive means no such curve, though single readings can be large; an effect the other way counts as inactive or inconclusive. Unless noted, on the % scale 0 is the no-effect control and ±100 the full control effect.

N#CC1=C(S)N(c2ccccc2)C(c2ccc(-c3ccccc3Cl)o2)NC1=O (stereo unspecified) was read as RORg inh -101.6%, IL-1B inflam inh inconclusive, VP16 counter inconclusive, LDHA inh -13.4, DT40 TDP1 CPT inconclusive and DT40 TDP1 no CPT inconclusive.
Screening O=C(Nc1ccc(Cc2ccncc2)cc1)Nc1ccc(Cc2ccncc2)cc1 returned LDHA inh -3.1.
`CCc1nc(NCC2CCCO2)c2oc3ccccc3c2n1` (stereo unspecified) gave RORg inh -8.4%, IL-1B inflam inh -11.4, VP16 counter 13.8%, LDHA inh -9.0, DT40 TDP1 CPT inconclusive and DT40 TDP1 no CPT inconclusive.
`COc1cc(C2Nc3ccc4ncccc4c3C3=C2C(=O)CC(C)(C)C3)cc(OC)c1O` (stereo unspecified) gave RORg inh -22.7%, IL-1B inflam inh 17.4, VP16 counter -9.1%, LDHA inh 35.6, DT40 TDP1 CPT inconclusive and DT40 TDP1 no CPT inconclusive.
CC(=O)NC(c1ccccc1)c1nc(-c2ccc(C)c(C)c2)cs1 (stereo unspecified) was read as IL-1B inflam inh inconclusive, LDHA inh -6.6, DT40 TDP1 CPT 16.4µM* and DT40 TDP1 no CPT 18.4µM*.
COc1ccc(-c2ccc(CN3C(C(C)C)C(=O)N(Cc4cn(Cc5ccco5)nn4)CCS3(=O)=O)cc2)cn1 (stereo unspecified) was read as IL-1B inflam inh -24.6, LDHA inh 0.5, DT40 TDP1 CPT 18.4µM* and DT40 TDP1 no CPT 20.6µM*.
For COc1ccc(CC(=O)NCCS(=O)(=O)N2CCN(c3ccc(F)cc3)CC2)cc1OC the results were RORg inh inconclusive, IL-1B inflam inh 39.7, VP16 counter -13.9%, LDHA inh 0.7, DT40 TDP1 CPT inconclusive and DT40 TDP1 no CPT inconclusive.
For CCc1ccc(C(=O)c2cn(CC(=O)Nc3ccc(F)c(F)c3)c3cc(OC)c(OC)cc3c2=O)cc1 the results were LDHA inh -3.6, DT40 TDP1 CPT 20.6µM* and DT40 TDP1 no CPT 16.4µM*.
CCCN(Cc1ccc(OCC)c(OCC)c1)C(=O)c1cc2ccccc2oc1=O was read as LDHA inh 0.4.
CCC1Nc2ncnc(N3CCCCC3)c2N(Cc2ccc(Cl)cc2)C1=O (stereo unspecified) was read as IL-1B inflam inh -5.8, LDHA inh 2.3, DT40 TDP1 CPT inconclusive and DT40 TDP1 no CPT inconclusive.
Screening O=C(Nc1cccc(S(=O)(=O)Nc2ccccc2Cl)c1)c1ccc(Cl)nc1 returned RORg inh inconclusive, IL-1B inflam inh 6.6, VP16 counter 6.31µM*, LDHA inh -0.2, DT40 TDP1 CPT 11.6µM* and DT40 TDP1 no CPT 14.6µM*.
COc1ccc(OC)c(CNc2nc3ccccc3n2CCN2CCCCC2)c1 was read as RORg inh 10.9%, IL-1B inflam inh -16.6, VP16 counter 1.7%, LDHA inh -6.3, DT40 TDP1 CPT inconclusive and DT40 TDP1 no CPT inconclusive.
For CNC(=O)NC(=O)CN(CC(=O)N(C)C)CC(F)(F)F the results were LDHA inh -4.8.
`COc1ccc(CCNC(=O)c2cccn2-c2nnc(N3CCCCCC3)s2)cc1OC` gave LDHA inh 4.7.
For Cc1ccc(C(=O)c2cc([N+](=O)[O-])ccc2N2CCN(C)CC2)cc1 the results were RORg inh 1.6%, IL-1B inflam inh 0.9, VP16 counter -1.8%, LDHA inh -3.4, DT40 TDP1 CPT 5.8µM* and DT40 TDP1 no CPT 5.8µM*.
`CCc1ccc(C2C(C#N)=C(N)C(C#N)(C#N)C3=CCC(C(C)(C)C)CC32)cc1` (stereo unspecified) gave RORg inh inconclusive, IL-1B inflam inh -58.3*, VP16 counter inconclusive, LDHA inh 15.2, DT40 TDP1 CPT inconclusive and DT40 TDP1 no CPT 14.6µM*.
For O=S1(=O)CC(O)C(NCc2ccco2)C1 (stereo unspecified) the results were RORg inh 5.3%, IL-1B inflam inh -13.2, VP16 counter 1.7%, LDHA inh -19.8, DT40 TDP1 CPT 16.3% and DT40 TDP1 no CPT 3.1%.
For COc1ccc(-c2nc3ccccn3c2CN2CCN(c3ccccc3F)CC2)cc1 the results were RORg inh -39.2%, IL-1B inflam inh 23.9, VP16 counter -9.7%, LDHA inh 1.5, DT40 TDP1 CPT inconclusive and DT40 TDP1 no CPT 23.1µM*.
Cc1ccc(C)c(NC(=O)Cn2c(=O)n(Cc3ccccc3)c(=O)c3oc4ccccc4c32)c1 was read as LDHA inh -11.7, DT40 TDP1 CPT 4.61µM* and DT40 TDP1 no CPT 5.8µM*.
Screening COc1ccc(-n2ncc(C(=O)NCc3ccc4c(c3)OCO4)c2C2CCN(C(=O)OC(C)(C)C)CC2)cc1 returned LDHA inh 0.9, DT40 TDP1 CPT 16.4µM* and DT40 TDP1 no CPT inconclusive.
For CNc1nc(NCc2ccc(N(C)C)cc2)c2sccc2n1 the results were IL-1B inflam inh 28.9, LDHA inh -0.2, DT40 TDP1 CPT 18.4µM* and DT40 TDP1 no CPT 16.4µM*.
Screening O=C(Cn1c(NCCCO)nc2ccccc21)c1ccc(Cl)cc1 returned RORg inh -2.6%, IL-1B inflam inh -10.6, VP16 counter -3.3%, LDHA inh 1.5, DT40 TDP1 CPT inconclusive and DT40 TDP1 no CPT inconclusive.
For CC(C)CC(NC(=O)C1CC1)C(=O)N(C)C (stereo unspecified) the results were LDHA inh -9.3.
CCc1ccccc1NC1=NCC(=O)N1Cc1ccc(OC)cc1 was read as RORg inh 8.5%, IL-1B inflam inh 7.2, VP16 counter 6.5%, LDHA inh 2.0, DT40 TDP1 CPT inconclusive and DT40 TDP1 no CPT -16.1%.
`CC1(C(O)(C#CC[N+]2(Cc3ccccc3Cl)CCCCC2)c2ccccc2)CCCC1` (stereo unspecified) gave LDHA inh 1.5.
`CCOCCCn1c(=N)c(C(=O)NC(C)c2ccccc2)cc2c(=O)n3cccc(C)c3nc21` (stereo unspecified) gave LDHA inh -4.0, DT40 TDP1 CPT 16.4µM* and DT40 TDP1 no CPT 16.4µM*.
Screening COc1ccc(C(=O)Nc2ccc(N3CCN(Cc4ccccc4)CC3)cc2)cc1 returned RORg inh -22.0%, IL-1B inflam inh 24.3, VP16 counter -9.0%[10 µM], LDHA inh -16.5, DT40 TDP1 CPT -13.9% and DT40 TDP1 no CPT -16.6%.
Screening COc1cc(C2Nc3c(C)cc(C)cc3-c3cc(C)nn32)ccc1O (stereo unspecified) returned LDHA inh 26.7.
COc1ccc(-c2csc(NC(=O)C3=NN(c4ccccc4)C(=O)CC3)n2)cc1 was read as RORg inh -2.7%, IL-1B inflam inh -24.1, VP16 counter -4.0%, LDHA inh -1.7, DT40 TDP1 CPT 14.6µM* and DT40 TDP1 no CPT 16.4µM*.
`Cc1cccc(C)c1OCC(=O)N1CCc2ccccc2C1` gave RORg inh -7.9%, IL-1B inflam inh -81.9*, VP16 counter 1.6%, LDHA inh -5.5, DT40 TDP1 CPT inconclusive and DT40 TDP1 no CPT inconclusive.
Screening Cc1ccccc1CNC(=O)c1ccc(-n2c(C)cc3c2CCCC3)cc1 returned LDHA inh -2.7, DT40 TDP1 CPT inconclusive and DT40 TDP1 no CPT inconclusive.
Screening CN=c1scc(-c2ccc(Br)cc2)n1C returned RORg inh 27.9%, IL-1B inflam inh -9.7, VP16 counter inconclusive, LDHA inh -6.9, DT40 TDP1 CPT -11.3% and DT40 TDP1 no CPT -28.0%.
